# Test results: PMC11006913
# Where a chain is given by its changes, count along the chain named.
# Key:
# Assay in all cases: PBM; 200 nM protein, PBS
# Conditions in all cases: dsDNA, one strand shown
# HOXB6 [1] = biological target: HOXB6 (Homo sapiens, UniProt P17509 132-218, K202E)
# HOXB6 [2] = biological target: HOXB6 (Homo sapiens, UniProt P17509 132-218)
# ALX4 = ALX4 (Homo sapiens, UniProt Q9H161 200-286, Q225E)
# SIX6 = biological target: T1, SIX6 (Homo sapiens, UniProt O95475 114-200, T165G)
# T1 sequence: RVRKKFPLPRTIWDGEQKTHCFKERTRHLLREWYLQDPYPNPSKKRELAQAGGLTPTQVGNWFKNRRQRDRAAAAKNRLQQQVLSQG
# HOXC9 = HOXC9 (Homo sapiens, UniProt P31274 178-260, R222W)
# HOXC9, sequence (P31274 178-260 R222W): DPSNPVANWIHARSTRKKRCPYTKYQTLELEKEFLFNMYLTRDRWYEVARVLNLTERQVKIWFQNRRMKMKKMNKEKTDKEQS
# HESX1 = HESX1 (Homo sapiens, UniProt Q9UBX0 95-180)
# HESX1, sequence (Q9UBX0 95-180): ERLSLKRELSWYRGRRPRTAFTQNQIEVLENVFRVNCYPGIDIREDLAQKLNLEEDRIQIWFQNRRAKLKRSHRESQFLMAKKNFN
# HOXA2 [3] = biological target: HOXA2 (Homo sapiens, UniProt O43364 129-215, R185T)
# HOXA2 (Homo sapiens, UniProt O43364 129-215, R185T), sequence (O43364 129-215 R185T): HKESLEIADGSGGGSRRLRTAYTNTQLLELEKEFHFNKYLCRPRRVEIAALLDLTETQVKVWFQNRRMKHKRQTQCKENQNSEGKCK
# MSX2 [4] = biological target: MSX2 (Homo sapiens, UniProt P35548 130-214, R199I)
# MSX2 (Homo sapiens, UniProt P35548 130-214, R199I), sequence (P35548 130-214 R199I): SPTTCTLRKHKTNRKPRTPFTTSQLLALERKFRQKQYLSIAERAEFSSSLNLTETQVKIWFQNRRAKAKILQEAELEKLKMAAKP
# NKX2-6 [5] = biological target: T2, NKX2-6 (Homo sapiens, UniProt A6NCS4 118-204)
# T2 sequence: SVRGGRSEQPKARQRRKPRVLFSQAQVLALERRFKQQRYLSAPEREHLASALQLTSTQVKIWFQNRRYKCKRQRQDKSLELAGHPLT
# HOXA2 [6] = biological target: HOXA2 (Homo sapiens, UniProt O43364 129-215, R185K)
# HOXA2 (Homo sapiens, UniProt O43364 129-215, R185K), sequence (O43364 129-215 R185K): as the sequence (O43364 129-215 R185T) above, with T57K counted along it
# MSX2 [7] = biological target: MSX2 (Homo sapiens, UniProt P35548 130-214)
# MSX2 (Homo sapiens, UniProt P35548 130-214), sequence (P35548 130-214): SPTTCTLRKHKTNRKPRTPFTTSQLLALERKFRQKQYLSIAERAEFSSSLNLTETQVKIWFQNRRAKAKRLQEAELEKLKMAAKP
# NKX2-6 [8] = biological target: T3, NKX2-6 (Homo sapiens, UniProt A6NCS4 118-204, F151L)
# T3 sequence: T2 sequence with F34L
# MSX2 [9] = biological target: MSX2 (Homo sapiens, UniProt P35548 130-214, F161Y)
# MSX2 (Homo sapiens, UniProt P35548 130-214, F161Y), sequence (P35548 130-214 F161Y): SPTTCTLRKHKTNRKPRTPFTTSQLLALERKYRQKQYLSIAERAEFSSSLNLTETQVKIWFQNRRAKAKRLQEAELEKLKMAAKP
# HOXA2 [10] = biological target: HOXA2 (Homo sapiens, UniProt O43364 129-215, Y150S)
# HOXA2 (Homo sapiens, UniProt O43364 129-215, Y150S), sequence (O43364 129-215 Y150S): as the sequence (O43364 129-215 R185T) above, with Y22S, T57R counted along it
# HOXA2 [11] = biological target: HOXA2 (Homo sapiens, UniProt O43364 129-215)
# HOXA2 (Homo sapiens, UniProt O43364 129-215), sequence (O43364 129-215): as the sequence (O43364 129-215 R185T) above, with T57R counted along it
# HOXB6 (Homo sapiens, UniProt P17509 132-218), sequence (P17509 132-218): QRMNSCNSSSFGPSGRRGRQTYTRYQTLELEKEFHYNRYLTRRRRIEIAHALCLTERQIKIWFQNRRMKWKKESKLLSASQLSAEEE
# ALX4, sequence (Q9H161 200-286 Q225E): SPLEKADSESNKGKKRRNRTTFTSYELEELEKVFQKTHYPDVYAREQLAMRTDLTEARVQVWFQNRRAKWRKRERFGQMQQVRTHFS
# HOXB6 (Homo sapiens, UniProt P17509 132-218, K202E), sequence (P17509 132-218 K202E): as the sequence (P17509 132-218) above, with K71E counted along it
sequence,measurement,setting,value
GGCAGCAC,binding signal,HOXB6 [1],"9.12 upbm affinity estimate (log intensity, higher = more binding, comparable within an allelic series)"
same,binding signal,HOXB6 [2],"9.12 upbm affinity estimate (log intensity, higher = more binding, comparable within an allelic series)"
CGTTGCCC,binding signal,HOXB6 [1],"9.13 upbm affinity estimate (log intensity, higher = more binding, comparable within an allelic series)"
same,binding signal,HOXB6 [2],"9.12 upbm affinity estimate (log intensity, higher = more binding, comparable within an allelic series)"
AATGATTG,binding signal,HOXB6 [1],"9.68 upbm affinity estimate (log intensity, higher = more binding, comparable within an allelic series)"
same,binding signal,HOXB6 [2],"10.7 upbm affinity estimate (log intensity, higher = more binding, comparable within an allelic series)"
AATACCAA,binding signal,HOXB6 [1],"9.59 upbm affinity estimate (log intensity, higher = more binding, comparable within an allelic series)"
same,binding signal,HOXB6 [2],"10.2 upbm affinity estimate (log intensity, higher = more binding, comparable within an allelic series)"
CCCCGGTC,binding signal,HOXB6 [1],"8.98 upbm affinity estimate (log intensity, higher = more binding, comparable within an allelic series)"
same,binding signal,HOXB6 [2],"9.03 upbm affinity estimate (log intensity, higher = more binding, comparable within an allelic series)"
CAAAATGG,binding signal,HOXB6 [1],"9.63 upbm affinity estimate (log intensity, higher = more binding, comparable within an allelic series)"
same,binding signal,HOXB6 [2],"10.4 upbm affinity estimate (log intensity, higher = more binding, comparable within an allelic series)"
AAAAAAAT,binding signal,HOXB6 [1],"9.72 upbm affinity estimate (log intensity, higher = more binding, comparable within an allelic series)"
same,binding signal,HOXB6 [2],"10.2 upbm affinity estimate (log intensity, higher = more binding, comparable within an allelic series)"
CCGAGCGC,binding signal,HOXB6 [1],"9.06 upbm affinity estimate (log intensity, higher = more binding, comparable within an allelic series)"
same,binding signal,HOXB6 [2],"9.04 upbm affinity estimate (log intensity, higher = more binding, comparable within an allelic series)"
AATAAATC,binding signal,ALX4,"10.8 upbm affinity estimate (log intensity, higher = more binding, comparable within an allelic series)"
ACTATTCA,binding signal,HOXB6 [1],"9.59 upbm affinity estimate (log intensity, higher = more binding, comparable within an allelic series)"
same,binding signal,HOXB6 [2],"10.2 upbm affinity estimate (log intensity, higher = more binding, comparable within an allelic series)"
AAGCAGGC,binding signal,HOXB6 [1],"9.08 upbm affinity estimate (log intensity, higher = more binding, comparable within an allelic series)"
same,binding signal,HOXB6 [2],"9.05 upbm affinity estimate (log intensity, higher = more binding, comparable within an allelic series)"
AGGTGTAA,binding signal,SIX6,"10.5 upbm affinity estimate (log intensity, higher = more binding, comparable within an allelic series)"
AGGCGGAC,binding signal,HOXB6 [1],"9.08 upbm affinity estimate (log intensity, higher = more binding, comparable within an allelic series)"
same,binding signal,HOXB6 [2],"9.04 upbm affinity estimate (log intensity, higher = more binding, comparable within an allelic series)"
CGGCGCGC,binding signal,HOXB6 [1],"9.13 upbm affinity estimate (log intensity, higher = more binding, comparable within an allelic series)"
same,binding signal,HOXB6 [2],"9.19 upbm affinity estimate (log intensity, higher = more binding, comparable within an allelic series)"
CCCTGGGA,binding signal,HOXB6 [1],"8.98 upbm affinity estimate (log intensity, higher = more binding, comparable within an allelic series)"
same,binding signal,HOXB6 [2],"8.98 upbm affinity estimate (log intensity, higher = more binding, comparable within an allelic series)"
ATTTCATA,binding signal,HOXB6 [1],"9.65 upbm affinity estimate (log intensity, higher = more binding, comparable within an allelic series)"
same,binding signal,HOXB6 [2],"10.2 upbm affinity estimate (log intensity, higher = more binding, comparable within an allelic series)"
AGGTGTGA,binding signal,SIX6,"10.5 upbm affinity estimate (log intensity, higher = more binding, comparable within an allelic series)"
AATGTTGT,binding signal,HOXB6 [1],"9.62 upbm affinity estimate (log intensity, higher = more binding, comparable within an allelic series)"
same,binding signal,HOXB6 [2],"10.2 upbm affinity estimate (log intensity, higher = more binding, comparable within an allelic series)"
GAGGGGCA,binding signal,HOXB6 [1],"9.15 upbm affinity estimate (log intensity, higher = more binding, comparable within an allelic series)"
same,binding signal,HOXB6 [2],"9.24 upbm affinity estimate (log intensity, higher = more binding, comparable within an allelic series)"
GCACGTGC,binding signal,HOXB6 [1],"9.35 upbm affinity estimate (log intensity, higher = more binding, comparable within an allelic series)"
same,binding signal,HOXB6 [2],"9.36 upbm affinity estimate (log intensity, higher = more binding, comparable within an allelic series)"
AATAAATA,binding signal,ALX4,"11 upbm affinity estimate (log intensity, higher = more binding, comparable within an allelic series)"
same,binding signal,HOXC9,"11 upbm affinity estimate (log intensity, higher = more binding, comparable within an allelic series)"
CCCAGCTC,binding signal,HOXB6 [1],"9.08 upbm affinity estimate (log intensity, higher = more binding, comparable within an allelic series)"
same,binding signal,HOXB6 [2],"9.08 upbm affinity estimate (log intensity, higher = more binding, comparable within an allelic series)"
AGTCCTCC,binding signal,HOXB6 [1],"9.17 upbm affinity estimate (log intensity, higher = more binding, comparable within an allelic series)"
same,binding signal,HOXB6 [2],"9.06 upbm affinity estimate (log intensity, higher = more binding, comparable within an allelic series)"
TCCTAGGA,binding signal,HOXB6 [1],"9.13 upbm affinity estimate (log intensity, higher = more binding, comparable within an allelic series)"
same,binding signal,HOXB6 [2],"9.16 upbm affinity estimate (log intensity, higher = more binding, comparable within an allelic series)"
GGGTCCGA,binding signal,HOXB6 [1],"9.03 upbm affinity estimate (log intensity, higher = more binding, comparable within an allelic series)"
same,binding signal,HOXB6 [2],"9.07 upbm affinity estimate (log intensity, higher = more binding, comparable within an allelic series)"
CATTAGGC,binding signal,HOXB6 [1],"9.37 upbm affinity estimate (log intensity, higher = more binding, comparable within an allelic series)"
same,binding signal,HOXB6 [2],"10.4 upbm affinity estimate (log intensity, higher = more binding, comparable within an allelic series)"
ATCACATG,binding signal,HOXB6 [1],"9.52 upbm affinity estimate (log intensity, higher = more binding, comparable within an allelic series)"
same,binding signal,HOXB6 [2],"9.98 upbm affinity estimate (log intensity, higher = more binding, comparable within an allelic series)"
TCATATCA,binding signal,SIX6,"11.2 upbm affinity estimate (log intensity, higher = more binding, comparable within an allelic series)"
AATAAAAG,binding signal,ALX4,"10.4 upbm affinity estimate (log intensity, higher = more binding, comparable within an allelic series)"
same,binding signal,HOXC9,"11 upbm affinity estimate (log intensity, higher = more binding, comparable within an allelic series)"
GCCCCGCA,binding signal,HOXB6 [1],"9.01 upbm affinity estimate (log intensity, higher = more binding, comparable within an allelic series)"
same,binding signal,HOXB6 [2],"9.08 upbm affinity estimate (log intensity, higher = more binding, comparable within an allelic series)"
CTCCTCGC,binding signal,HOXB6 [1],"9.02 upbm affinity estimate (log intensity, higher = more binding, comparable within an allelic series)"
same,binding signal,HOXB6 [2],"9.05 upbm affinity estimate (log intensity, higher = more binding, comparable within an allelic series)"
GACACCCC,binding signal,SIX6,"10.6 upbm affinity estimate (log intensity, higher = more binding, comparable within an allelic series)"
CGACACCC,binding signal,SIX6,"10.5 upbm affinity estimate (log intensity, higher = more binding, comparable within an allelic series)"
AAGTAGAG,binding signal,HESX1,"7.4 upbm affinity estimate (log intensity, higher = more binding, comparable within an allelic series)"
CTGGTGTC,binding signal,SIX6,"10.6 upbm affinity estimate (log intensity, higher = more binding, comparable within an allelic series)"
TAACTTGA,binding signal,HESX1,"7.21 upbm affinity estimate (log intensity, higher = more binding, comparable within an allelic series)"
CGCCACGC,binding signal,HOXA2 [3],"7.14 upbm affinity estimate (log intensity, higher = more binding, comparable within an allelic series)"
same,binding signal,MSX2 [4],"9.28 upbm affinity estimate (log intensity, higher = more binding, comparable within an allelic series)"
same,binding signal,NKX2-6 [5],"9.43 upbm affinity estimate (log intensity, higher = more binding, comparable within an allelic series)"
same,binding signal,HOXA2 [6],"10.1 upbm affinity estimate (log intensity, higher = more binding, comparable within an allelic series)"
same,binding signal,MSX2 [7],"9.35 upbm affinity estimate (log intensity, higher = more binding, comparable within an allelic series)"
same,binding signal,NKX2-6 [8],"9.12 upbm affinity estimate (log intensity, higher = more binding, comparable within an allelic series)"
same,binding signal,MSX2 [9],"9.31 upbm affinity estimate (log intensity, higher = more binding, comparable within an allelic series)"
same,binding signal,HOXA2 [10],"10.3 upbm affinity estimate (log intensity, higher = more binding, comparable within an allelic series)"
same,binding signal,HOXA2 [11],"7.2 upbm affinity estimate (log intensity, higher = more binding, comparable within an allelic series)"
